KB-V1 MDR tox: KB-V1 MDR subline cytotoxicity; KB-V1 MDR cells viability, CellTiter-Glo, 72 h; Potency, µM (doses to about 46.1 µM), usual class: cytotoxic; actives 3.4% (n = 400,000); note: potency is the fitted concentration of half-maximal effect; % is set by controls: 0 for no effect and ±100 for the full control effect; nearly all actives have a fitted effect of over 60% in size
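In this primary screen, KB-V1 cells overexpressing P-gp are incubated with library compounds (lowest to highest concentration) for 72 h at 37 degrees C before a luminescent ATP viability read.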
SW480 rereplic: inducers of DNA re-replication in SW480 colon cancer cells | Potency, µM (titrated, usually from 46.1 µM), for inactives: at the highest dose re-replication activation, hits mostly activators | AID 624297 | SW480 DNA re-replication, Hoechst DNA content imaging, 48 h | actives 1.8% (n = 340,000); note: potency is the fitted concentration of half-maximal effect; % of control where 0% means no effect; nearly all actives have a fitted effect of over 55% in size
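First, 250 cells per well were seeded. Next, compound or vehicle (23 nL) was pinned in, plates sat 48 hr at 37 C. Finally Hoechst was added for 40 min before fluorescence scanning.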
DRD3 antagonist: antagonists of human D3 dopamine receptor. actives 2.5% (n = 360,000). D3R cells, DiscoveRx beta-arrestin luminescence, antagonist mode; hits give low values. max response, negative = inhibition, %. P35462; in the data active = max response below about -50%; inconclusive = no clear call, values can overlap the other calls; note: % is set by controls: 0 for no effect and ±100 for the full control effect
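Cells plated overnight at 1500 cells/well, then exposed to library compounds with dopamine controls for 90 minutes at 37 degrees C. DiscoveRx reagent added for 30–60 minutes at room temperature; luminescence read, quantitative HTS format.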
DRD3 agonist: activates the human D3 dopamine receptor | max activation, % | AID 652048 | actives 0.58% (n = 410,000) | D3R DiscoveRx beta-arrestin cells, luminescence, 90 min; in the data active = max activation above about 30%; note: 0% is about no effect
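Agonist-mode cell screen: cells plated at 1500/well and incubated overnight at 37 °C, then exposed to library compounds for 90 min at 37 °C. Detection reagent was added for 30–60 min at room temperature, and luminescence was read.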
KB-3-1 cytotox: kills parental KB-3-1 adenocarcinoma cells; actives 1.4% (n = 400,000); Potency, µM (highest dose often 46.1 µM), most hits filed as cytotoxic; KB-3-1 viability, CellTiter-Glo ATP luminescence, 72 h; note: potency is the fitted concentration of half-maximal effect; % is set by controls: 0 for no effect and ±100 for the full control effect; nearly all actives have a fitted effect of over 60% in size
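Cells are dispensed, compounds pinned in, plates held at 37 °C for 72 h, then CellTiter-Glo is added and luminescence read after 10 minutes. Cell line: parental KB-3-1 in phenol-red-free DMEM, 10% FBS.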
MCF10A rereplic: DNA re-replication induction in MCF 10a cells; actives 2.9% (n = 350,000); MCF 10A DNA re-replication, Hoechst nuclear intensity, 48 h; AID 624296; Potency, µM (titrated, usually from 46.1 µM), inactives show top-dose activity, positive = re-replication, hits mostly activators; note: potency is the fitted concentration of half-maximal effect; % of control where 0% means no effect; nearly all actives have a fitted effect of over 50% in size
Active calls of the source: *; i = inactive; ? = inconclusive; / = no result shown. Most compounds without a hit are left out; they make up all but 8.9% or so of the library. Unless noted, calls come from the whole dose curve; as a rule, active = well fitted curve in the direction sought with a large enough effect; inconclusive = small, poorly fitted or top-dose-only effect, or another doubt; inactive = no such curve, though single readings can be large; an effect the other way counts as inactive or inconclusive.

SMILES	KB-V1 MDR tox	SW480 rereplic	DRD3 antagonist	DRD3 agonist	KB-3-1 cytotox	MCF10A rereplic
CCOC(=O)CC(S(=O)(=O)c1ccccc1)S(=O)(=O)c1ccccc1	i	/	-95.1*	-13.2	?	/
Cc1nn(-c2ccccc2)c(Cl)c1CN(C(=O)CCl)c1ccc(Cl)cc1	20.6µM*	3.26µM*	-12.2	-10.8	?	?
Cc1ccc(C)c(C(=O)COC(=O)c2ccccc2N2C(=O)C3C4CCC(C4)C3C2=O)c1 (configuration not stated)	4.11µM*	-0.7%	1.5	2.7	i	-0.2%
CCC(=O)N1c2ccccc2CC1C(=O)NCCc1ccccc1OC (configuration not stated)	i	/	/	-7.6	i	/
Cc1cc(C)nc(NS(=O)(=O)c2ccc(NC(=O)c3nc(SC(C)C)ncc3Cl)cc2)n1	i	/	/	2.8	i	/
COc1c(C=O)c2c(c(OC)c1OC)-c1ccc(OC)c(=O)cc1C(NC(C)=O)CC2 (configuration not stated)	?	0.103µM*	-2.0	0.1	0.0092µM*	?

Bioassay records: PubChem BioAssay, National Center for Advancing Translational Sciences (NCATS)
